Common to all, as to design: scale not given: direction of the effect not stated beside the values
Assay [1] addresses Protein translocase subunit SecA (Escherichia coli (strain K12)) (UniProt P10408). As to the kind of experiment: Assay to Identify E. coli SecA ATPase Inhibitors. The class given is functional. As to conditions: 30 µM.
The target of assay [2] is T1, Ubiquitin-activating enzyme e1, putative (Leishmania donovani (strain BPK282A1)) (UniProt E9BSI1).
T1 sequence (whole entry): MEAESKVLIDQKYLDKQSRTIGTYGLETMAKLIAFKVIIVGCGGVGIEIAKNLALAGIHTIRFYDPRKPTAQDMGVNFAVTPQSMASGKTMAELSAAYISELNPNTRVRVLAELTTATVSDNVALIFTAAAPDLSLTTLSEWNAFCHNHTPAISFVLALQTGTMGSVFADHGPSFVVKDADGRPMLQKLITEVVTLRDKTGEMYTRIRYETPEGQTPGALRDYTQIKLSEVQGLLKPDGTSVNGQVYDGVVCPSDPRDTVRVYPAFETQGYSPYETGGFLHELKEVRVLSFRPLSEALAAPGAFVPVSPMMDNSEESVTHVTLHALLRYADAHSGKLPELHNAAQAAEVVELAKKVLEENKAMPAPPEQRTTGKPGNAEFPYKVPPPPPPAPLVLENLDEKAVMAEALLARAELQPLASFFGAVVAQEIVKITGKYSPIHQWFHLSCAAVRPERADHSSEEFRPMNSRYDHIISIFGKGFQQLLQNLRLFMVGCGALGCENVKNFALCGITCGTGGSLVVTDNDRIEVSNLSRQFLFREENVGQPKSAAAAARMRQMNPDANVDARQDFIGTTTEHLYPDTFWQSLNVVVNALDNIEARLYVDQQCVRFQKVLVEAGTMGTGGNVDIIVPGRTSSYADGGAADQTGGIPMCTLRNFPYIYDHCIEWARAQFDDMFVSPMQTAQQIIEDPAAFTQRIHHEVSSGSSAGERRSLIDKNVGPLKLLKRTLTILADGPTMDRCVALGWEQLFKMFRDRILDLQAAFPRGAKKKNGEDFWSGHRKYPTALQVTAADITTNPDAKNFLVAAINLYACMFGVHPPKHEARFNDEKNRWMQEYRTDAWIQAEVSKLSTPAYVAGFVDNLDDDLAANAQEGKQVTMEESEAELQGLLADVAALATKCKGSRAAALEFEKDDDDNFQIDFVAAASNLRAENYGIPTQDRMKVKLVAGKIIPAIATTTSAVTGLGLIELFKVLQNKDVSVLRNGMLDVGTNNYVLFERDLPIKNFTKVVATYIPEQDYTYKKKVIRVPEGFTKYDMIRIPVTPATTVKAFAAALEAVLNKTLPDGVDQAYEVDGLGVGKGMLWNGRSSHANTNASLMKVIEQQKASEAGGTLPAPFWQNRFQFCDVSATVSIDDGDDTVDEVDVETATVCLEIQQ
As to the kind of experiment: Leishmania donovani Ubiquitin Activating Enzyme (LdE1). The class given is functional. To be noted: 30 µM.

For assay [3], the target named is AMP-activated protein kinase, AMPK (Homo sapiens) (UniProt P54646+O43741+P54619+Q9UGJ0+Q9Y478+Q13131+Q9UGI9). Briefly: AMP-dependent Kinase enzyme assay. An in vitro enzyme assay that detects ADP turnover that is directly proportional to AMPK activity. This uses naive AMPK that is activated during the assay with MK-8722. It counts as functional. To be noted: 30 µM.

Assay [4] has as its target Sialic acid-binding Ig-like lectin 9 (Homo sapiens) (UniProt Q9Y336). As to the kind of experiment: Hs-Siglec9 ALPHAscreen SOP 20170721. As to conditions: 10 µM.
In assay [5] the test system is Trypanosoma cruzi. As to the kind of experiment: Trypanosoma cruzi phosphomannomutase and mannose-1-phosphate guanylyltransferase assay. It counts as functional. As to conditions: 10 µM.
For assay [6], the target named is T2, Arginase-2, mitochondrial (Homo sapiens) (UniProt P78540).
T2 sequence (whole entry): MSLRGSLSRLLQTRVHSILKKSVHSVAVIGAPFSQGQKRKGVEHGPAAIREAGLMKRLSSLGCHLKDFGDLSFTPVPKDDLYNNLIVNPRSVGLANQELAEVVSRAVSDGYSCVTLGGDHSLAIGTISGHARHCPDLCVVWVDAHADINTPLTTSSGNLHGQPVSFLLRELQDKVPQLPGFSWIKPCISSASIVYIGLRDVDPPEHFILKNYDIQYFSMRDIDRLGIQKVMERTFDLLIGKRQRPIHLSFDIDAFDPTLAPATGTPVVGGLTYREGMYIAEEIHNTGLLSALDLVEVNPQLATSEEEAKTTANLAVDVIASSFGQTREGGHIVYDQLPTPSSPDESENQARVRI
Briefly: in vitro enzyme assay to detect the production of urea directly proportional to the activity of Arginase II. Further: in the data most compounds retested in dose-response had high values. It counts as functional. As to conditions: 33.3 µM.

Assay [7] concerns the target T3, Proteasome subunit beta (Trypanosoma cruzi) (UniProt O96673).
T3 sequence (whole entry): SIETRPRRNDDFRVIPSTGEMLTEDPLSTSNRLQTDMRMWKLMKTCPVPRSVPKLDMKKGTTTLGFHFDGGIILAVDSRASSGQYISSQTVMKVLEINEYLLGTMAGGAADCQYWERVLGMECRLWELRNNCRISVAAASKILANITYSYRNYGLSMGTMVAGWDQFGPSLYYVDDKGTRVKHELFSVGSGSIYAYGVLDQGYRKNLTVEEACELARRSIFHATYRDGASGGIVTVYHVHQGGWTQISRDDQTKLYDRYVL
Briefly: Trypanosoma cruzi proteasome chymotrypsin-like activity (TcProtChymo) assay. Further: in the data most compounds retested in dose-response had high values. It counts as functional. To be noted: 9.37 µM.

Assay [8] is filed under the species Homo sapiens. As to the kind of experiment: To identify inhibition of the IFN signalling (Jak-Stat) pathway via expression of an eGFP reporter gene under the control of an IFN-stimulated response element (ISRE) containing MxA promoter. As to conditions: 30 µM. The class given is functional.
In assay [9] the target is T4, Tyrosyl-tRNA synthetase, putative (Trypanosoma cruzi (strain CL Brener)) (UniProt Q4DSP6).
T4 sequence (whole entry): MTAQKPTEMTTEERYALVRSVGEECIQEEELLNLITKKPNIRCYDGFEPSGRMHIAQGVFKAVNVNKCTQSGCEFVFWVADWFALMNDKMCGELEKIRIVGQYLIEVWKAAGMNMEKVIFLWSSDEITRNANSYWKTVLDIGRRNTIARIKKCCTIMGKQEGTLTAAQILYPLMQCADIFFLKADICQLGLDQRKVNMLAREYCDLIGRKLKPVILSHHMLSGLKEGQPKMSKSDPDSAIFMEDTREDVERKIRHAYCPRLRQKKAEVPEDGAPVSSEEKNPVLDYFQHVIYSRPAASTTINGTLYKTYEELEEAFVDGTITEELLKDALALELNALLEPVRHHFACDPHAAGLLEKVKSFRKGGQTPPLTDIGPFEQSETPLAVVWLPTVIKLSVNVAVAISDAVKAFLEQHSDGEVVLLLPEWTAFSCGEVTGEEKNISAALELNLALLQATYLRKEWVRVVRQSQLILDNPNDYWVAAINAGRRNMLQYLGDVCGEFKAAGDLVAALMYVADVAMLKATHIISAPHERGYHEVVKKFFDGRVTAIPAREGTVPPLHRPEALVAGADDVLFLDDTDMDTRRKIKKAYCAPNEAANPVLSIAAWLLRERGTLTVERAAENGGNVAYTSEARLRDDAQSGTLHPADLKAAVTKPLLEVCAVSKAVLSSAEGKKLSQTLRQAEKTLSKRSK
As to the kind of experiment: Trypanosoma cruzi tyrosyl tRNA synthetase (TcYRS) _High Tyrosine SOP. Further: in the data most compounds retested in dose-response had high values. The class given is functional. To be noted: 30 µM.

For assay [10], the target named is T4, Tyrosyl-tRNA synthetase, putative (Trypanosoma cruzi (strain CL Brener)). As to the kind of experiment: Trypanosoma cruzi tyrosyl tRNA synthetase (TcYRS) SOP. It counts as functional. As to conditions: 30 µM.
The target in assay [11] is Chromo domain-containing protein 1 (Saccharomyces cerevisiae (strain ATCC 204508 / S288c) (Baker's yeast)) (UniProt P32657). Briefly: ScCHD-1 Enzyme Inhibition Assay. Further: in the data most compounds retested in dose-response had high values. The class given is functional. To be noted: 30 µM.

For some of these results: Entries with a potency or affinity are not part of this list.

Sequence of Chromo domain-containing protein 1 (Saccharomyces cerevisiae (strain ATCC 204508 / S288c) (Baker's yeast)) (P32657 whole entry, the tested form may be a part): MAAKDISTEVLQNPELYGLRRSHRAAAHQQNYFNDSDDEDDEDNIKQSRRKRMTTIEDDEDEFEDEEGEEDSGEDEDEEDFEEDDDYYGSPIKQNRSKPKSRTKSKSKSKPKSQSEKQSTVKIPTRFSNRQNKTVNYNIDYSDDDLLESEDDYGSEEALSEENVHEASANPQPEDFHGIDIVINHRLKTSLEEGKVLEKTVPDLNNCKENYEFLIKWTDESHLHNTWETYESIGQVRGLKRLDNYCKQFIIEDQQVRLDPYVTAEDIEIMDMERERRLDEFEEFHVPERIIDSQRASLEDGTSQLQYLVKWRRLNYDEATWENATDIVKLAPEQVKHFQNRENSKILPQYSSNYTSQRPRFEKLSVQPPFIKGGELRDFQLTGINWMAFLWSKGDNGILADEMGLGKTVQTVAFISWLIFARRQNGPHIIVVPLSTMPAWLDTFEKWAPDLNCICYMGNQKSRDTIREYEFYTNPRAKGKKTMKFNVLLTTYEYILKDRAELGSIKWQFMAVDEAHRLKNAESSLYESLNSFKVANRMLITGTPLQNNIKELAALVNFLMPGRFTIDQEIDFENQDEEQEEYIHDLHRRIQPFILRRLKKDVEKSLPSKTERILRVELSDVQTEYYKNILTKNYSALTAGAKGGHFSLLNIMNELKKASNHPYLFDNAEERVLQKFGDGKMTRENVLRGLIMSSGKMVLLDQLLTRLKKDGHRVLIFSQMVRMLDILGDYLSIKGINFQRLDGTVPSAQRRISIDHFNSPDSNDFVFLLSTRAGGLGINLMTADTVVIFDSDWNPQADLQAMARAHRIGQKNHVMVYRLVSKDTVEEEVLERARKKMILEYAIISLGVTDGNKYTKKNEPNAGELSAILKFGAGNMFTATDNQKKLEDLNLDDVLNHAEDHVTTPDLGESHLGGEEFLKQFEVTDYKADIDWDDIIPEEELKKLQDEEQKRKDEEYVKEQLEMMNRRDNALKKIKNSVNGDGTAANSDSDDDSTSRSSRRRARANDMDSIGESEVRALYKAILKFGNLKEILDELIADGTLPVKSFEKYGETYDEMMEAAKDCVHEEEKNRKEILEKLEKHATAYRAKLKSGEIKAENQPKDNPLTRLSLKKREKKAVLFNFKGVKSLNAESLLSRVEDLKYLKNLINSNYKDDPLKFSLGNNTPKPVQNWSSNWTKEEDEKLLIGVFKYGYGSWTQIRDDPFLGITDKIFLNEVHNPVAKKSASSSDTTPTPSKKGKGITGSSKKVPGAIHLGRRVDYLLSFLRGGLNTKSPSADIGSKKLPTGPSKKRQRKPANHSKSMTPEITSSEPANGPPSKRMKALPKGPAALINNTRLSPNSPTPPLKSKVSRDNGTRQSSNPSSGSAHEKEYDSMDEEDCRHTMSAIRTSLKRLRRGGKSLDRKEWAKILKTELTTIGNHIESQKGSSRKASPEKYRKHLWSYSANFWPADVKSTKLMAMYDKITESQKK
Sequence of Sialic acid-binding Ig-like lectin 9 (Homo sapiens) (Q9Y336 whole entry): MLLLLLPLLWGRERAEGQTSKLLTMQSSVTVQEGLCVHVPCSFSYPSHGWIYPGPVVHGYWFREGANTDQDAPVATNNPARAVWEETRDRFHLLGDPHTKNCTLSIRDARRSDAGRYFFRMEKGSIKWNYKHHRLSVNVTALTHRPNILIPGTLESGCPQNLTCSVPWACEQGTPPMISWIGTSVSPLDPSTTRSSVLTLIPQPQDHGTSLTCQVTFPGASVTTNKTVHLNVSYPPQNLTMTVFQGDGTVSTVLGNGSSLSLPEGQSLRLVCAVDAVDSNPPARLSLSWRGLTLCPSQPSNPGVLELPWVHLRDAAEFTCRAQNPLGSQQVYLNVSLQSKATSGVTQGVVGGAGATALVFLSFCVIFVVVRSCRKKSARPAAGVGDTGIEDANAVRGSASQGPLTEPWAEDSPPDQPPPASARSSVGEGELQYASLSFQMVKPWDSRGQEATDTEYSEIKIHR
Sequence of Protein translocase subunit SecA (Escherichia coli (strain K12)) (P10408 whole entry): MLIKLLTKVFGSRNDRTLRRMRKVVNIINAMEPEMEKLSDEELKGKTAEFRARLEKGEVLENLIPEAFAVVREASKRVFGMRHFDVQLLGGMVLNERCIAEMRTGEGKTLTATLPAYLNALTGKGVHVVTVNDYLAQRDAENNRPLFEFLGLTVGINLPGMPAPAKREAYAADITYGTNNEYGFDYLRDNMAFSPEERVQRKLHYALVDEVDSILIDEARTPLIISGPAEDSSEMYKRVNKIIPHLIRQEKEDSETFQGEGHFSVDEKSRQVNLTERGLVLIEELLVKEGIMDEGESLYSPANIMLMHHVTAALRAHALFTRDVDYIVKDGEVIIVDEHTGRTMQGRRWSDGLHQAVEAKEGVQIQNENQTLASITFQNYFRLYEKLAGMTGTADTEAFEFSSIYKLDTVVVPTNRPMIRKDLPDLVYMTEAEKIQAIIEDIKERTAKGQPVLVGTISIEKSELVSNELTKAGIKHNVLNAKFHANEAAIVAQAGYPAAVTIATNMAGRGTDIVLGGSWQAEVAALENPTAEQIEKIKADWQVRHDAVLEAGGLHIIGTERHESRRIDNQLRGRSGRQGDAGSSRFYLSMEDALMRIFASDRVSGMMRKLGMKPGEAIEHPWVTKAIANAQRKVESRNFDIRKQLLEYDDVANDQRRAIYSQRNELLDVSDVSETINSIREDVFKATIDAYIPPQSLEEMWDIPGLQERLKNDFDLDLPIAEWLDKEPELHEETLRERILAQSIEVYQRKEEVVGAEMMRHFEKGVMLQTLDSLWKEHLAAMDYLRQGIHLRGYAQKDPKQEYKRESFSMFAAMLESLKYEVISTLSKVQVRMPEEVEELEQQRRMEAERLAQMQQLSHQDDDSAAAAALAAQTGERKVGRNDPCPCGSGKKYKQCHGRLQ

Consider `CCc1nc(C2CCCN2C(=O)CCNS(C)(=O)=O)no1` (stereo unspecified), for which the Percent Effect was -2.77% in assay [1]; 27% in assay [2]; -4.56% in assay [3]; -1.58% in [4]; 3.25% in assay [5]; -2.03% in assay [6]. Further, the Percent Effect was 19% in [7]; 21.8% in assay [8]; 7.92% in assay [9]; 23.2% in assay [10]; -6.19% in [11].
Take `CCn1cc(CN2CCCn3nc(CCC(=O)NCCO)cc3C2)cn1`: the Percent Effect in assay [1] is -3.01%; in assay [2], 5.2%; in [3] it was 13.5%; in assay [4], 4.51%; in assay [5], -5.41%; in [6], 0%. For the same molecule, the Percent Effect in assay [7] was 19.8%; in assay [8] it was -0.55%; in [9], 4.3%; in [10] it was 8.64%; in assay [11], 0.629%.
Turning to `COCCN1CCCC(c2nc3c([nH]2)CC(C)(C)CNC3=O)C1` (stereo unspecified), the Percent Effect in assay [1] is 0.299%; in assay [2], 5.41%; in assay [3], -1.1%; in assay [4], 13.4%; in [5], 2.32%; in assay [6], 25.2%. The Percent Effect in assay [7] was 12.4%; in [8], 10.5%; in [9], 5.82%; in assay [10] it was 9.76%; in [11], 0.619%.
As for `Cn1cc(CN2C[C@@H]3COC[C@@H](C(=O)N4CCCCO4)[C@@H]3C2)cn1`, the Percent Effect in [1] was -2.29%; in assay [2] it was 2.67%; in assay [3], 9.23%; in assay [4], 1.72%; in assay [5], 0.787%; in assay [6], 3.03%. The Percent Effect in assay [7] is 8.19%; in assay [8], 3.52%; in assay [9], 7.45%; in assay [10], 8.97%; in assay [11], 1.85%.
Consider `COc1cc(C)ccc1OCCC(=O)N1CCCC1Cn1cccn1` (stereo unspecified), for which the Percent Effect is -6.85% in assay [1]; 15.8% in assay [2]; -7.6% in assay [3]; 14.4% in [4]; 3.64% in assay [5]; -1.44% in assay [6]. In addition, the Percent Effect was 0.254% in [7]; 1.25% in [8]; 5.42% in assay [9]; 13.6% in assay [10]; -6.6% in assay [11].
In the case of `Cc1nn(C)c(C)c1-c1cncc(C2CCN(S(C)(=O)=O)CC2)n1`, the Percent Effect is 0.332% in [1]; -2.67% in [2]; 22.7% in [3]; 4.44% in assay [4]; -1.77% in assay [5]; 2.1% in [6]. Also, the Percent Effect in [7] is -3.96%; in assay [8] it was 25.6%; in [9], 3.19%; in [10], 3.85%; in assay [11], 0.849%.
Turning to `CCOc1ccc(Cl)cc1C1CCCN1` (stereo unspecified), the Percent Effect was -3.13% in [1]; 10.5% in assay [2]; 4% in [3]; 1.21% in [4]; 3.21% in assay [5]; -11.8% in [6]. Moreover, the Percent Effect in [7] was 13.5%; in [8] it was 2.15%; in assay [9] it was 0%; in assay [10], 7.79%; in [11], -2.96%.
As to `Cc1cc(C)n(CC2CN(Cc3nc(-c4ccoc4)no3)CCO2)n1` (stereo unspecified), the Percent Effect was -0.455% in assay [1]; 16.2% in assay [2]; -10.1% in [3]; 0.775% in [4]; 6.51% in assay [5]; -2.81% in assay [6]. Besides, the Percent Effect in assay [7] is 5.22%; in [8] it was 7.72%; in assay [9], 3.45%; in assay [10], 18.5%; in [11] it was -11.6%.
Regarding `Cc1ccc(CN2CC[C@H]3[C@@H]2CCC(=O)N3CCN2CCCC2)s1`, the Percent Effect in [1] is -1.28%; in assay [2], 10.7%; in [3], 8.56%; in assay [4] it was -12.2%; in assay [5], -8.27%; in assay [6], -3.03%. In addition, the Percent Effect in [7] was 10.5%; in assay [8], 7.46%; in [9] it was -3.19%; in assay [10], 1.28%; in assay [11] it was -2.35%.
Turning to `COC(=O)C(c1cc(F)ccc1F)N(C)C(=O)c1ccnc(C)n1` (stereo unspecified), the Percent Effect is -4.44% in assay [1]; -46.8% in [2]; 8.88% in assay [3]; 3.63% in assay [4]; -2.77% in assay [5]; 0.645% in assay [6]. Also, the Percent Effect is 1.72% in assay [7]; 18.2% in assay [8]; 7.29% in [9]; 15.2% in assay [10]; -3.25% in assay [11].
As to `Cc1cccc(CN(Cc2ccc(C)o2)C2CC(C)(C)NC(C)(C)C2)n1`, the Percent Effect was -4.93% in assay [1]; 9.46% in [2]; 9.39% in [3]; -2.48% in [4]; -6.13% in assay [5]; -3.48% in [6]. Moreover, the Percent Effect in assay [7] is 10.8%; in assay [8] it was 1.42%; in [9], 3.23%; in [10], 3.9%; in assay [11] it was -0.669%.

Source of the values: ChEMBL document CHEMBL3988442, “University of Dundee, Small-Polar-MMV Screening Library” (2021).
